Assay outcomes deposited in PubChem by several laboratories.
EP2 mod – modulates human prostaglandin E2 receptor EP2 signaling; P43116; EP2-expressing cells, cAMP HTRF FRET, PGE2 co-stimulation; induction, % at 25 µM; 260,000 tested, 0.83% active; AID 940;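 active means compounds whose cAMP rise, as percent of the full-agonist control response, exceeds 60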;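 further: rat C6 glioma line stably carrying human EP2 under a CMV promoter; the protocol text gives 20 µM as final concentration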
Target sequence (P43116 whole entry, looked up): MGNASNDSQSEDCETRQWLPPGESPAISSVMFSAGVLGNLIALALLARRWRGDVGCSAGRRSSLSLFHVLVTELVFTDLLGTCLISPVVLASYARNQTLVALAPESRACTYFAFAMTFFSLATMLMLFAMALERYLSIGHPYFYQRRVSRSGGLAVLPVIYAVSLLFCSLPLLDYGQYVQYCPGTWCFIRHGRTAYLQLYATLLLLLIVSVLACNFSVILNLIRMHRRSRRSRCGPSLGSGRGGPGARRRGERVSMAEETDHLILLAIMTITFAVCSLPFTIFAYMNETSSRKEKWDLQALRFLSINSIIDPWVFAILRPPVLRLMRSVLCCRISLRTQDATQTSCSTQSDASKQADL
Rev-erbA mod – Rev-erb alpha (human) modulation. AID 1259318. 370,000 tested, 0.79% active. P20393. activity, % at 10 µM. Rev-erbα–FITC-DNA binding, fluorescence polarization, 90 min;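 active means activity above about 14%, limit read from the data; passing the limit was not always enough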
RAM inhibit – yeast RAM network inhibition; S. cerevisiae dse1pr::URA3 reporter, 5-FOA growth OD615, 2 d; analog-sensitive cbk1-as2 kinase mutant strain; inhibition, % at 50 µM; 190,000 tested, 1.8% active;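 active means inhibition above a set limit, 3 SD over mean compound inhibition, cut at about 8.4% in these data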;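 further: inhibition rescues growth on 5-FOA so higher OD means more RAM inhibition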
SKN-1 block – inhibitors of C. elegans SKN-1; C. elegans VP596 Pgst-4::GFP/RFP ratio, acrylamide-induced, 24 h; inhibition, % at 21.8 µM; 360,000 tested, 0.49% active; AID 624304;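 active means interference check ratio from 0.5 to 1.5 plus GFP to RFP signal ratio inhibition reaching or exceeding a fixed threshold, cut at about 30% in these data, passing the limit was not always enough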
PG9 binder – small molecules binding HIV-1 gp120 antibody PG9; TR-FRET gp120-PG9 antibody binding; inhibition, % at 6.7 µM; 360,000 tested, 0.43% active; AID 624416; in the data active means inhibition above about 8.5%
EP2 antag – inhibitors of human EP2 prostaglandin E2 receptor; AID 1422; 260,000 tested, 0.52% active; inhibition, % at 25 µM; C6 glioma cells expressing human EP2, cAMP TR-FRET; cells stimulated with saturating PGE2;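 active means percent inhibition above 40 after rounding to a whole number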;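 further: rat C6 glioma host cells with rolipram phosphodiesterase inhibitor present; the protocol text gives 20 µM as final concentration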
A number is an active result; . = inactive; / = no result given. Rows were chosen to be rich in hits. Some 2.9% of all compounds tested hit in one or more screens of this group.

SMILES	EP2 mod	Rev-erbA mod	RAM inhibit	SKN-1 block	PG9 binder	EP2 antag
Cn1ccnc1C1(O)COC2(CCN(C(=O)c3cc(-c4ccccc4)no3)CC2)C1 (configuration not stated)	.	/	/	/	/	/
O=C(N1CCN(c2ccccn2)CC1)C(Cl)(Cl)Cl	.	.	.	.	.	.
CCc1ccccc1NC(=O)COC(=O)c1cccnc1	.	/	/	/	/	.
CC(=O)OCCCNc1cc(Sc2nc3ccccc3s2)c2nonc2c1[N+](=O)[O-]	.	/	.	.	/	41
CCc1c(C)nc2cc(-c3ccccc3)[nH]n2c1=O	/	.	/	36	.	/
Oc1cc2c(c(Cl)c1O)CCNCC2c1ccccc1 (configuration not stated)	.	.	/	42	.	.
N#Cc1ccc(CC(=O)c2ccccc2)[nH]c1=O	/	.	/	44	.	/
CCOC(=O)c1c(NC(=O)CSc2nnc(C)n2-c2ccccc2)sc(C(C)=O)c1C	.	/	/	/	/	.
CCCS(=O)(=O)c1c(S(=O)(=O)CCC)c2c(N)cccn2c1C(=O)c1ccc(F)cc1	.	.	.	.	.	.
O=[N+]([O-])c1cc(/C=N\Nc2nc(-c3ccccc3)cs2)ccc1O	.	.	.	.	.	48
Nn1cc(-c2ccccc2)nc1SCC(=O)N1CCN(S(=O)(=O)c2ccc(Cl)cc2)CC1	.	.	9.8	.	.	.
O=C(COC(=O)c1ccccn1)Nc1ccccc1	.	/	/	/	/	.
CN1C(=O)/C(=N\OC(=O)c2ccccc2Cl)c2ccccc21	.	.	.	.	.	.
COc1ccc(C2CC(c3ccccc3)=NN2C(=O)c2ccc(F)cc2)cc1 (configuration not stated)	/	.	/	.	.	/
COc1ccccc1NC(=O)C1=C(C)NC2=C(C(=O)CCC2)C1c1ccc(C)cc1 (configuration not stated)	.	/	/	/	/	.
CCCCNc1nc(-c2ccccc2)cc(C(F)(F)F)c1C(N)=O	64.2	.	.	.	.	.
O=C(/C=C/c1cccs1)c1ccc(Br)cc1	/	.	.	37	.	.
Cc1ccc(C(=O)N2CCCC2)cc1S(=O)(=O)Nc1ccccc1	.	.	.	.	.	.
COC1=CC(=O)C=C(OC)C1=O	.	.	/	.	.	75
Cc1cc2cc3c(cc2nc1SCC(=O)Nc1cccc(F)c1)OCO3	66	/	/	/	/	.
COc1cc(OC)cc(C(=O)N2CCN(Cc3ccc(OC)c(Br)c3)CC2)c1	.	/	/	/	/	.
COc1ccc(N2CCN(c3ncnc4c3[nH]c3ccccc34)CC2)cc1	.	.	.	.	.	54
Cc1ccc(NC(=O)C(=O)NCc2ccc(/C=C(/C#N)C(=O)NCc3cccnc3)o2)cc1	.	.	.	.	.	.
Cc1ccc(C(=O)N2N=C(C(C)C)CC2(O)C(F)(F)F)cc1 (configuration not stated)	.	/	/	/	/	.
C=CCN1C(=O)C(Cc2ccc(Br)cc2)S/C1=N\N=C\c1ccco1 (configuration not stated)	.	.	10.0	.	.	.
SMILES	EP2 mod	Rev-erbA mod	RAM inhibit	SKN-1 block	PG9 binder	EP2 antag
CC(C)[C@@H](Cn1nc(-c2cccs2)ccc1=O)NC(=O)c1cc(-c2ccco2)on1	.	/	/	/	/	/
Nc1ncc(-c2ccc(-c3ccccc3)cc2F)cc1-c1ccccc1F	/	.	/	40	.	/
CC(=O)c1cccc(N(C(=O)c2ccco2)C(C(=O)NC2CCCC2)c2cccnc2)c1 (configuration not stated)	.	/	/	/	/	.
CC(=O)N1CC=C2C(C#N)=C(N)C(C#N)(C#N)C(c3cccs3)C2C1 (configuration not stated)	.	/	/	/	/	.
COc1ccc(CNC(=O)CN(Cc2ccccc2)S(=O)(=O)c2ccc(Cl)cc2)cc1	.	.	9.2	.	.	.
Cc1nn(CC(=O)OC(C)C)c(=O)c2cc3sccc3n12	.	/	/	/	/	/
O=C1C2C3c4ccccc4C(c4ccccc43)[C@@H]2C(=O)N1c1ccccn1 (some centres not stated)	.	.	/	.	.	.
CCOc1ccccc1-n1c(SCC(=O)Nc2cccc(O)c2)nnc1-c1cccnc1	.	/	/	/	/	.
CC(=O)N1CCN(CC(O)COC2CCCCC2)CC1 (configuration not stated)	.	/	/	/	/	.
CCC(=O)N(Cc1ccc(C)cc1)Cc1cc2c(C)ccc(C)c2[nH]c1=O	.	/	/	/	/	.
Cc1[nH]n(-c2ccccc2)c(=O)c1N=Nc1ccccc1O	.	.	9.9	.	.	.
COc1cccc(-n2c(SCC(=O)Nc3ccc(C)cc3C)nnc2-c2cccnc2)c1	.	/	/	/	/	.
CCN(CC)C(=O)c1c(-c2ccccc2)oc2ccc(OC)cc12	64	.	.	.	.	.
O=C(Cn1cnc2c(oc3nc4c(cc32)CCCC4)c1=O)Nc1ccccc1	/	.	/	.	.	/
Cc1ccc(S(=O)(=O)OC2CCN(C)CC2)cc1	.	/	/	/	/	56
Cc1ccc(C2C(/C=C3/SC(=S)NC3=O)=C(c3cccs3)Oc3ccccc32)cc1 (configuration not stated)	.	.	10	.	.	.
Fc1ccc(CSc2ccc(-c3ccco3)nn2)cc1	.	.	.	.	.	.
Cc1ccc(SCN2CCCCC2)cc1 (tested in a mixture with another compound)	.	/	/	/	/	52
CCS(=O)(=O)c1n[nH]c([N+](=O)[O-])n1	.	/	/	/	/	.
Cc1ccc(Cn2cc(C(=O)c3ccc(F)cc3)c(=O)c3cc4c(cc32)OCCO4)cc1	.	.	10	.	.	.
O=S(=O)(NCC(Nc1ccccc1)c1ccccc1)c1ccc(Cl)cc1 (configuration not stated)	.	.	9.2	.	.	.
CC1=NN(c2ccccc2)C(=O)C1N=Nc1ccc(C)cc1 (configuration not stated)	.	/	.	/	/	.
COc1cc(/C=C/C(=O)OCc2c(C)noc2C)ccc1OC(F)F	.	.	.	.	.	83
O=C1C(=O)c2ccc(-c3ccccc3)cc2-c2ccccc21	.	.	.	.	.	.
CCOC(=O)c1c(NC(=S)NC(=O)c2ccccc2Cl)sc2c1CCC2	.	/	/	/	/	.
CC(=O)N1N=C2c3ccccc3CCC2C1c1cccs1 (configuration not stated)	.	.	/	.	.	.
COc1ccccc1/C=C(\NC(=O)c1ccc(OC)c(OC)c1)C(=O)Nc1ccc([N+](=O)[O-])cc1	.	.	8.5	.	.	.
CCn1c2ccccc2c2cc(/C=N/NC(=O)c3cccc(C)c3)ccc21	.	.	.	45	.	.
Cc1nn(-c2ccc(F)cc2)c2sc(C(=O)N3CCCCCC3)cc12	.	.	.	48	.	.
